Assay results from PubChem BioAssay AID588453 (National Center for Advancing Translational Sciences (NCATS), 2011).
The whole screen tested about 390,000 compounds, of which about 4,000 (1%) were called active. Another 4% or so got no clear call; they are omitted. Many of the other results were omitted from the sample, so actives are more common in it than they were. A number with no mark means an inactive call. Calls come from the whole dose curve; as a rule, active = well fitted inhibition curve with a large enough effect; inconclusive = small, poorly fitted or top-dose-only effect; inactive = no such curve, though single readings can be large or run the other way.

Target: Thioredoxin reductase 1, cytoplasmic (Rattus norvegicus) (UniProt O89049)
Test: qHTS Assay for Inhibitors of Mammalian Selenoprotein Thioredoxin Reductase 1 (TrxR1): qHTS; note: nearly all actives have a fitted effect of over 65% in size
Details: recombinant rTrxR1, NADPH fluorescence consumption, selenite substrate; series mostly up to 114 µM; activity change, negative = inhibition: at the top concentration
Outline: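 Rat TrxR1 (90 nM in the dispensed reagent) was pre-reduced with 400 uM NADPH for 5 min at room temperature, then incubated with compound for 15 min. After 400 uM selenite was added, NADPH fluorescence (Ex 340/Em 450 nm) was followed for 8 min.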
% is set by controls: 0 for no effect and ±100 for the full control effect; potency is the fitted concentration of half-maximal effect.

Thioredoxin reductase 1, cytoplasmic (Rattus norvegicus), sequence (O89049 whole entry, looked up): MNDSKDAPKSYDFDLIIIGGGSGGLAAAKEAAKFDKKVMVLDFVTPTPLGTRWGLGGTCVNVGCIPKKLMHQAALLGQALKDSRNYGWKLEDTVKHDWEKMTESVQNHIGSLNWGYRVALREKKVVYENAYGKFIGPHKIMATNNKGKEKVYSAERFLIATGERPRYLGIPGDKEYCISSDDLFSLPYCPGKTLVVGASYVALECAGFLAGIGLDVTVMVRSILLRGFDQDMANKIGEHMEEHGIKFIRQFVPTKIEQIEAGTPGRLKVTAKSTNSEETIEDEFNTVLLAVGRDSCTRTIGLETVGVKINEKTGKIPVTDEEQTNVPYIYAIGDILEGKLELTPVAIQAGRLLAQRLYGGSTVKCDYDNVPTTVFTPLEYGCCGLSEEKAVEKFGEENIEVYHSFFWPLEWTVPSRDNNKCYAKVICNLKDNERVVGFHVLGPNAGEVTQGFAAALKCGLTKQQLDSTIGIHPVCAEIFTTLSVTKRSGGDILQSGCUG

| Structure (SMILES) | Potency | activity change, negative = inhibition |
| --- | --- | --- |
| COc1cccc(Cn2c(SCc3ccc(C(=O)N4CCCCC4)cc3)nc3ccncc32)c1 | – | -22.6% |
| CCOC(=O)CSc1nnc(CNC(=O)c2ccco2)n1-c1ccc(F)cc1 | – | -12.3% |
| CN1CCN(c2oc(-c3ccc(COc4ccc(Cl)cc4)o3)nc2C#N)CC1 | – | 17.5% |
| CCn1c(SCC(=O)NNC(=O)c2ccc(OC)cc2)nnc1C(C)C | – | 23.6% [at 57.1 µM] |
| CCOc1ccc(N2C(=O)CN(c3cccc4ccccc34)C2=S)cc1 | inactive | – |
| COc1ccc(OCCn2cc(C(=O)C3CCCCC3)c3ccccc32)cc1 | – | 25.8% |
| CN1CCN(C2(CNC(=O)COc3ccc(C(C)(C)C)cc3)CCCCC2)CC1 | – | 18.5% |
| CC(=O)c1ccc[n+](C(C)CCC(C)[n+]2cccc(C(C)=O)c2)c1 (stereo not drawn) | – | 9.71% |
| O=C(O)C1CC(=O)N(Cc2cccnc2)C1 (stereo not drawn) | – | -3.09% |
| Cc1ccc(CN(C(=O)COc2ccc(Cl)cc2C)C2CCS(=O)(=O)C2)o1 (stereo not drawn) | – | -11.1% |
| Cc1ccc(Cn2c(=O)n(Cc3nc(-c4ccccc4)no3)c(=O)c3cc4c(cc32)OCO4)cc1 | – | 6.4% |
| Fc1ccc(CSc2nc(NCc3ccccc3)c3ccccc3n2)cc1 | – | 17.9% [at 57.1 µM] |
| O=S(=O)(c1ccccc1)c1nc(Cc2ccccc2)oc1N1CCOCC1 | 1.58 µM (active) | – |
| O=C(Cn1c(=O)n(-c2ccc(F)cc2)c(=O)c2sc3ccccc3c21)NC1CCCC1 | – | 12.1% |
| Cc1csc(NC(=S)Nc2cccc(Cl)c2)n1 | 14.1 µM (active) | – |
| COc1cc(OC)cc(C(=O)OCC(=O)Nc2sccc2C(N)=O)c1 | – | 15.1% |
| O=C(NCC(c1cccnc1)N1CCc2ccccc21)c1cccc(C(F)(F)F)c1 (stereo not drawn) | – | -5.37% |
| Cn1cc(S(=O)(=O)N2CCCCCC2)cc1C(=O)N1CCN(c2ccc(F)cc2)CC1 | – | 1.38% [at 57.1 µM] |
| Cc1cccc(Cn2c(=O)n(CCC(=O)NCCc3ccc(Cl)cc3)c(=O)c3sccc32)c1 | – | 7.89% |
| CCOc1cc2[nH]c(=S)n(Cc3ccc(C(=O)N4CCN(C)CC4)cc3)c(=O)c2cc1OCC | – | 10.9% |
| O=C(O)C1=C/C(=C/C=[N+]2c3cc(O)c(O[C@H]4OC(CO)[C@@H](O)[C@@H](O)[C@@H]4O)cc3C[C@@H]2C(=O)[O-])C[C@H](C(=O)O)N1 (stereo partly drawn) | – | -0.117% |

| Structure (SMILES) | Potency | activity change, negative = inhibition |
| --- | --- | --- |
| Cc1cc(NC(=O)CCS(=O)(=O)c2ccc(F)cc2)no1 | 44.7 µM (active) | – |
| Cc1cccc(C(=O)N2CCc3cc(CNC(=O)Cc4ccc(F)cc4)ccc32)c1 | – | 5.2% [at 57.1 µM] |
| C#CC(C)(CC)NC(=O)Cn1nnc(-c2ccc(OCc3c(F)cccc3Cl)cc2)n1 (stereo not drawn) | – | 28.4% |
| COc1ccc(CCNc2nc(-c3ccc(F)cc3)cc(C(F)(F)F)n2)cc1OC | – | 59% |
| O=C(NNC1CC(=O)N(c2cccc(Cl)c2)C1=O)c1cccnc1 (stereo not drawn) | – | -9.32% |
| COc1ccc(-n2c(SC)nc(O)cc2=O)cc1 | – | 8.9% |
| CCC(=O)Nc1cccc(-c2nc3cc(C)ccc3o2)c1 | – | 34.9% [at 57.1 µM] |
| CCOC(=O)Nc1ccc2c(c1)N(C(=O)CCCl)c1ccccc1[S@]2=O | 50.1 µM (active) | – |
| COc1cccc(C2C(C(=O)Nc3ccc(C)cc3C)=C(C)Nc3c(C(=O)Nc4ccccc4)cnn32)c1 (stereo not drawn) | – | 2.63% |
| COc1ccc(/C=C/c2ccccn2)cc1OC | – | 8.3% |
| COc1cccc(C(=O)NC(=O)Nc2ccc(-c3cc(C(F)(F)F)nn3-c3ccccc3)cc2)c1 | inactive | – |
| CCOc1ccc(N2C(=O)CC(N(O)c3ccccc3)C2=O)cc1 (stereo not drawn) | 12.6 µM (active) | – |
| O=C(Nc1ccccc1C(F)(F)F)c1nc(S(=O)(=O)Cc2ccccc2F)ncc1Cl | 2.82 µM (active) | – |
| COc1cc(Cl)c(C)cc1NC(=O)CSc1nnc(-c2ccco2)n1CC(C)C | 12.6 µM (active) | – |
| CCc1ccccc1N1C(=O)C2C3CC(=O)C(c4ccccc43)C2C1=O (stereo not drawn) | – | 9.08% |
| CC(C)(C)c1ccc(C(=O)C[n+]2cccc3cc(Cl)ccc32)cc1 | – | 6.36% |
| O=C(Cn1ncn2nc(-c3cccs3)cc2c1=O)NCc1cccc(Br)c1 | – | 17.3% |
| Cc1nccc(-c2ccc(-n3c(C)ccc3C)cc2)n1 | 79.4 µM (active) | – |
| NC(=O)CC[C@@H]1NC(=O)[C@@H]2CCCN2C(=O)c2cc([N+](=O)[O-])cc(F)c2NCCC[C@@H](C(N)=O)NC1=O | 12.6 µM (active) | – |
| O=S(=O)(c1ccc(Cl)cc1)c1nnn2c1nc(NC1CCCC1)c1sccc12 | – | 29.3% |
| Fc1ccc(-c2ccc(-c3nn4c(-c5ccco5)nnc4s3)o2)cc1 | 35.5 µM (active) | – |

| Structure (SMILES) | Potency | activity change, negative = inhibition |
| --- | --- | --- |
| O=C(CCS(=O)(=O)c1cc(Br)cc2c1N(C(=O)C1CC1)CC2)Nc1ccc(C(F)(F)F)cc1 | – | 13.6% |
| CCOC(=O)Cc1ccc(NC(=O)Nc2c[nH]c(=O)[nH]c2=O)cc1 | – | 6.47% |
| CCCOc1ccc(N2C(=O)CC(N(CCc3ccc(S(N)(=O)=O)cc3)C(C)=O)C2=O)cc1 (stereo not drawn) | – | 10.5% |
| O=C(c1cnn2c1NC(=C1CC1)C=C2C(F)F)N1CCc2ccccc2C1 | – | -19.6% |
| Cc1ccc(C)c(Cn2c(C)c(CNCc3ccc(F)cc3)c(C(=O)O)c2C)c1 | – | 20.8% |
| O=C(CSc1nnc(-c2ccco2)n1CC1CCCO1)c1ccccc1 (stereo not drawn) | 44.7 µM (active) | – |
| COc1cccc(OCCn2c(-c3ccc(Br)cc3)nc3ccccc3c2=O)c1 | – | 19.9% |
| O=C1C2C(c3ccccc3)CC=CC2C(c2ccoc2)N1Cc1ccccc1 (stereo not drawn) | – | -7.81% |
| COc1ccc(OC)c(NC(=O)CSc2nc3ccccc3nc2N2CCCCC2)c1 | – | -6.8% |
| CCc1ccc(S(=O)(=O)Nc2ccc(C)c(NS(C)(=O)=O)c2)cc1 | – | 3.53% |
| S=c1[nH]c(=S)c2n[nH]nc2[nH]1 | 15.8 µM (active) | – |
| Cc1ccccc1CN1C[C@@H]2C[C@@H](c3cn(C)nc3-c3ccccc3)N3CCC[C@@]23C1=O | 44.7 µM (active) | – |
| CC1CCCN(c2cc3c(cc2F)c(=O)c(S(=O)(=O)c2cccc(Cl)c2)cn3Cc2ccccc2)C1 (stereo not drawn) | – | 20.8% |
| COc1ccc(N2C(=O)/C(=C\c3ccco3)N=C2SCC(N)=O)cc1Cl | – | -3.55% [at 57.1 µM] |
| Cc1[nH]c2ccccc2c1C(=O)C(=O)N(C)c1ccccc1 | – | 14.2% |
| COc1ccc(C2C(=O)N(C3CCCCCC3)CC(=O)N2CCc2ccc(Cl)cc2)cc1OC (stereo not drawn) | – | 23.7% [at 57.1 µM] |
| Cc1ccc2nc(CNC(=O)c3ccccc3)[nH]c2c1 | – | 14.3% |
| O=C1CN(Cc2ccccc2)S(=O)(=O)c2ccccc21 | – | -21.6% |
| Cc1ccccc1CN1CCC(CNC(=O)c2c(C)oc3ncnc(N4CCCCC4)c23)CC1 | – | 16.4% |
| CCOC(=O)c1ccc(NC(=O)c2nc(SCc3ccc(F)cc3)ncc2Cl)cc1 | – | 18.3% |
| Cc1ccc(NC(=O)CN2c3ccccc3S(=O)(=O)c3ccccc32)cc1F | – | 11.6% |
